The text below walks through data of PubChem BioAssay (NCATS).

The subject of one assay is HEK293. Briefly: Cytotoxic Profiling of Annotated Libraries Using Quantitative High-Throughput Screening (AID 1296008). For max response: % is set by controls: 0 for no effect and ±100 for the full control effect. Note: potency is the fitted concentration of half-maximal effect. The settings on record: Five cell lines viability, CellTiter-Glo ATP luminescence, 48-72 h; max response: active compounds read low. The gist of the method: (§1)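 Cells exposed to compounds for 48 or 72 hr at 37 degrees Celsius. Viability read as ATP-coupled luminescence with CellTiter-Glo after 10 min at room temperature.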

The subject of another assay is KB-3-1. The description is as above. The settings on record: Five cell lines viability, CellTiter-Glo ATP luminescence, 48-72 h; max response: active compounds read low. Put shortly:
as §1

Another assay deals with NIH3T3. The description is as above. The settings on record: Five cell lines viability, CellTiter-Glo ATP luminescence, 48-72 h; max response: active compounds read low. Put shortly:
as §1

Assay [1] relates to HaCat. The assay is described as above. The note with it: Five cell lines viability, CellTiter-Glo ATP luminescence, 48-72 h; max response: active compounds read low. Put shortly:
as §1

For assay [2], the system named is HACAT. Briefly: qHTS assay to identify novel small-molecules to repurpose for Merkel cell carcinoma treatment (AID 1296009). The settings on record: MCC and control cell lines, CellTiter-Glo viability, 72 h; series mostly up to 44.8 µM. Put shortly:
(§2)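 Dose-response viability screen; 72 hr exposure at 37 degree celsius; CellTiter-Glo added, 10 min room temperature, luminescence read; RLUs scaled between no-cell and DMSO wells.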

The test system of the next assay is HEK293T. The description is as above. The note with it: MCC and control cell lines, CellTiter-Glo viability, 72 h; at 44.8 µM (top of the series) unless noted. Put shortly: as §2

SMILES strings stand for the structures. Inconclusive results are not listed. A number with no mark means an inactive call. Active and inactive are the calls of the source. Calls come from the whole dose curve; as a rule, active = well fitted inhibition curve with a large enough effect; inconclusive = small, poorly fitted or top-dose-only effect; inactive = flat fitted curve, though single readings scatter.
Note: nearly all actives have a fitted effect of over 60% in size.

On to `CC(=O)OC12COC1CC(O)C1(C)C(=O)C(O)C3=C(C)C(OC(=O)C(O)C(NC(=O)OC(C)(C)C)c4ccccc4)CC(O)(C(OC(=O)c4ccccc4)C21)C3(C)C` (stereo not drawn), for which the max response in the assay with HEK293 is -76.3%. Also, the Potency is 0.0018 µM (active) in the assay on KB-3-1 and 0.0164 µM (active) in the assay on NIH3T3.
As to `C/C=C/C=C/C=C/C(=O)OC1C=C(C=O)C(O)(C(=O)O)C2(C)CCCC(C)(C)C12` (stereo not drawn), the max response is 1.26% in the assay with HEK293, 7.06% in the assay on KB-3-1 and 3.49% with NIH3T3.
Regarding `Cc1ncc(CCCN(C)C)cc1Nc1ncc2c(n1)-c1ccc(C(F)(F)F)cc1NC(=S)C2`, in the assay with HEK293, the max response is -92.5%. Also, the Potency was 0.0046 µM (active) in the assay with KB-3-1 and 3.66 µM (active) with NIH3T3.
For the compound `Cc1c(C(=O)Nc2ccc(N3CC(C)OC(C)C3)nc2)cccc1-c1ccc(OC(F)(F)F)cc1` (stereo not drawn), the max response with KB-3-1 is -28.5%.
In the case of `Cc1ccc(NC(=O)Nc2cc(C(F)(F)F)ccc2F)cc1Nc1ccc2c(c1)NC(=O)/C2=C\c1ccc[nH]1`, the Potency is 11.6 µM (active) in the assay on HEK293, 20.6 µM (active) with KB-3-1 and 18.4 µM (active) in the assay with NIH3T3.
The corresponding values for `CC(=O)O[C@H]1C(=O)[C@@]2(C)[C@H]([C@H](OC(=O)c3ccccc3)[C@]3(O)C[C@H](OC(=O)[C@H](O)[C@@H](NC(=O)c4ccccc4)c4ccccc4)C(C)=C1C3(C)C)[C@]1(OC(C)=O)CO[C@@H]1C[C@@H]2O` are 0.0055 µM (active), 0.0098 µM (active) and 0.031 µM (active).
Taken in the same sequence, the figures for `CN(C)CCCCC(=O)Nc1ccc(NC(=S)NC(=O)c2ccc(C(C)(C)C)cc2)cc1` were 6.51 µM (active), 14.6 µM (active) and 7.31 µM (active).
As to `c1cn2cc(-c3ccc4cn[nH]c4c3)nc(Nc3ccc(N4CCOCC4)cc3)c2n1`, in the assay on HEK293, the Potency is 18.4 µM (active). The max response was 3.1% in the assay with KB-3-1 and -11.5% with NIH3T3.
Regarding `C[C@H]1C(=O)N2c3ccccc3[C@@]3(O)C[C@@H]4C(=O)N[C@](C)(c5nc6ccccc6c(=O)n54)N1[C@@H]23`, the max response in the assay on HEK293 was -0.775%; in the assay on NIH3T3, -0.721%. Besides, the compound was classed as inactive in the assay with KB-3-1.
Regarding `Cc1cccc(/C=N/Nc2cc(N3CCOCC3)n3nc(-c4ccncc4)cc3n2)c1`, the values for the Potency in the assay with HEK293 and in the assay on NIH3T3 were 5.8 µM (active) and 0.651 µM (active), respectively. In the assay with KB-3-1, the max response is -17.8%.
`Cc1cc(Nc2ccc(NC(=O)c3ccc(Nc4ccnc5ccccc45)cc3)cc2)nc(N)n1`: the results for the Potency in the assay on HEK293, in the assay on KB-3-1 and in the assay on NIH3T3 were 3.26 µM (active), 4.61 µM (active) and 18.4 µM (active), respectively.
Take `Cc1cccc2c1NC(=O)C2(c1ccc(O)cc1)c1ccc(O)cc1`: the max response in the assay with HEK293 is -20.9%; in the assay on KB-3-1 it was -4.45%; in the assay with NIH3T3, -15.5%.
As for `COc1cc(O)c2c(c1)C1=CC(O)C(O)CC1(C)OC2=O` (stereo not drawn), the max response is -5.55% in the assay on HEK293 and -6.33% in the assay on NIH3T3. In addition, the call in the assay on KB-3-1 was inactive.
`Cc1cc(C)c(Nc2ccnc(Nc3ccc(C#N)cc3)n2)c(C)c1`: the Potency with HEK293 was 5.17 µM (active); in the assay on KB-3-1, 20.6 µM (active); in the assay with NIH3T3, 13 µM (active).
With `CC1(C)CCCC2(C)C1CC(=O)C13CC(CCC12)C(O)(CO)C3` (stereo not drawn), the compound was called inactive in the assay on HaCat [1]. The figures for the max response in the assay with KB-3-1 and with NIH3T3 were 8.26% and 2.51%, respectively. For the same compound, in the assay on HACAT [2], the Potency entry was “inactive”.
On to `Cc1c[nH]c2nccc(Oc3c(F)cc(Nc4cc(Cl)nc(N)n4)cc3F)c12`, for which the Potency with HEK293 was 5.8 µM (active); in the assay on KB-3-1, 1.46 µM (active); in the assay with NIH3T3, 10.3 µM (active).
For the compound `Cc1ccc(S(=O)(=O)Nc2ccccc2N2CCCCC2)s1`, the Potency with HEK293 was 18.4 µM (active). The max response with KB-3-1 was -18.9%; with NIH3T3, 2.48%.
Consider `C=C1C(O)CC2C(C(=O)O)=COC(O[C@@H]3O[C@H](COC(=O)/C=C/c4ccc(O)cc4)[C@@H](O)[C@H](O)[C@H]3O)C12` (stereo partly drawn), for which the max response in the assay with HaCat [1] is -10.4%; with NIH3T3 it was -4.95%. In addition, in the assay on KB-3-1, the compound was classed as inactive. In addition, in the assay on HEK293T, the outcome was “inactive [at 17.4 µM]”.
As for `O=C(Nc1ccc(-c2ccncc2)cc1)N[C@H](CO)c1ccccc1`, the max response with HEK293 is -14.1%; in the assay on NIH3T3, -5.95%. For the same compound, the outcome with KB-3-1 was inactive.
With `N#Cc1c(Oc2ccc(F)c(NC(=O)Cc3cccc(C(F)(F)F)c3)c2)ccc2nc(NC(=O)C3CC3)sc12`, the Potency is 1.3 µM (active) in the assay on HEK293, 16.4 µM (active) in the assay on KB-3-1 and 1.46 µM (active) with NIH3T3.
Regarding `NC(=O)c1cccc2cn(-c3ccc(C4CCCNC4)cc3)nc12` (stereo not drawn), the Potency in the assay with HEK293 was 7.31 µM (active). In addition, the max response with KB-3-1 is -7.35%; in the assay on NIH3T3 it was -14%.
